HT1080-NT tox – kills 2HG-producing HT-1080-NT fibrosarcoma cells; Potency, µM (titrated, usually from 46.1 µM), for the others: top-dose activity, negative = less viability, hits mostly cytotoxic; actives 1.6% (n = 360,000); HT-1080-NT fibrosarcoma viability, CellTiter-Glo ATP luminescence, 48 h;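 note: NT is the 2HG producing partner of a matched IDH1 knockdown line; potency is the fitted concentration of half-maximal effect; 0% = DMSO-treated cells and -100% = media-only wells without cells; nearly all actives have a fitted effect of over 55% in size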
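Luminescent CellTiter-Glo readout after 48 hours of compound exposure at 37 degrees C defined viability of HT-1080-NT cells. Activity was normalized to DMSO wells and cell-free media wells; concentration-response curves were fitted and assigned curve classes.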
DT40 TDP1 CPT – growth inhibition of DT40 Tdp1-/-;hTDP1 cells with camptothecin (screen for TDP1 inhibitors). chicken DT40 Tdp1-/-;hTDP1 cells + 20 nM CPT, ATP luminescence, 48 h. Potency, µM (series often up to 46.2 µM), inactives show top-dose activity change, negative = growth inhibition, actives largely listed as inhibitors. actives 12% (n = 420,000). AID 686979; note: potency is the fitted concentration of half-maximal effect; nearly all actives have a fitted effect of over 55% in size
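Chicken DT40 Tdp1-/- cells complemented with human TDP1, 400 cells/well, exposed to compounds plus 20 nM camptothecin for at least 48 h at 37 C; viability read as ATP content by CellTiter-Glo luminescence.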
DT40 TDP1 no CPT – qHTS for Inhibitors of human tyrosyl-DNA phosphodiesterase 1 (TDP1): qHTS in cells in absence of CPT; DT40 Tdp1-/- hTDP1 cells, no CPT, ATP luminescence, 48 h; Potency, µM (doses to about 46.2 µM), for the others: at the highest dose activity change, negative = growth inhibition, usual class: inhibitors; actives 15% (n = 420,000); note: potency is the fitted concentration of half-maximal effect; nearly all actives have a fitted effect of over 55% in size
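Camptothecin absent (DMSO only). Human TDP1-complemented DT40 knockout cells, 400 cells/well, 37 °C for minimum 48 hr; ATP measured via CellTiter-Glo, 30 min dark incubation, luminescence.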
HT1080 IDH1KD tx – kills HT-1080 cells with IDH1 knockdown; HT-1080 IDH1 knockdown viability, ATP luminescence, 48 h; Potency, µM (doses to about 46.1 µM), without a hit: at the highest dose activity, negative = toxicity, actives largely listed as cytotoxic; actives 2% (n = 360,000);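 note: potency is the fitted concentration of half-maximal effect; 0% = DMSO wells and -100% = cell-free medium wells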
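IDH1KD HT-1080 cells, 750/well, RPMI + 5% FBS; compound pinned after 2 h settling; 48 h, 37 °C; CellTiter-Glo luminescence; % activity normalised to DMSO and no-cell wells; curves fitted, classed by r2 and efficacy.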
IL1B secr inh – inflammasome signaling inhibition, IL-1 beta readout; THP-1 LPS/ATP IL-1B secretion, AlphaLISA, 16 h; stronger effect = lower value; activity change, % at 57.5 µM; actives 4.7% (n = 360,000); AID 743279; in the data active = activity change below about -50%; inconclusive = mostly about -30% to -49%
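Secreted IL-1B measured by AlphaLISA bead assay after 16 h compound exposure of THP-1 cells; compounds (final up to 57.5 uM) added 1 h before LPS (250 ng/mL) and ATP (1.25 mM) stimulation; lower signal means less secretion.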
Active calls of the source: *; i = inactive; ? = inconclusive; . = no result given; [ ] = remark or other dose. Most compounds without a hit are left out; they make up all but 19% or so of the library. Unless noted, calls come from the whole dose curve; as a rule, active = well fitted curve in the direction sought with a large enough effect; inconclusive = small, poorly fitted or top-dose-only effect, or another doubt; inactive = no such curve, though single readings can be large; an effect the other way counts as inactive or inconclusive. Unless noted, % is set by controls: 0 for no effect and ±100 for the full control effect.

SMILES	HT1080-NT tox	DT40 TDP1 CPT	DT40 TDP1 no CPT	HT1080 IDH1KD tx	IL1B secr inh
Cc1nc2ccc(NC(=O)c3ccc(Cl)c(NC(=O)c4cccs4)c3)cc2s1	-15%	?	21µM*	-18%	37
C=CC[n+]1c(-c2ccc(Cl)cc2Cl)csc1Nc1c(C)n(C)n(-c2ccccc2)c1=O	21µM*	5.2µM*	3.7µM*	15µM*	-80*
COC(=O)c1ccccc1NC(=O)C1=C(C)C(=O)OC12CCCCCC2	.	18µM*	16µM*	.	.
C[C@]12CC[C@H](O)C[C@@H]1CC[C@@H]1[C@@H]2CC[C@@]2(C)[C@H]1CCC(=O)[C@]21CCCO1	4%	?	?	10%	8
CCOc1ccc(CC2S/C(=N/c3ccccn3)NC2=O)cc1 (centres undefined)	?	-20%	?	?	37
COc1cc(OC)c(NC(=O)c2nnn(Cc3ccc(C)cc3)c2N)cc1Cl	.	18µM*	12µM*	.	.
CN(C)c1ccc(/C=N/NC(=O)c2nnn(-c3nonc3N)c2COc2ccc(F)cc2)cc1	1%	8%	-19%	5%	3
Cc1ccc(C(=O)N/C(=C/c2ccc(Cl)cc2)C(=O)NCC2CCCO2)cc1 (centres undefined)	1%	-14%	?	16%	1
CCOP(=O)(OCC)c1nc(/C=C/c2ccccc2)oc1NCc1ccccc1	-22%	?	?	-20%	-75*
CC(C)(C(=O)O)c1ccc(C(O)CCCN2CCC(C(O)(c3ccccc3)c3ccccc3)CC2)cc1 (centres undefined)	14%	26%	0%	-5%	31
COC(=O)c1cc2sc(C)cc2n1Cc1nc(-c2ccc(C)cc2)oc1C	.	0%	-13%	.	.
Cc1ccc(C(C[N+](=O)[O-])n2nc(C)cc2C)cc1 (centres undefined)	4%	2.1µM*	2.6µM*	1%	-1
COCCNCCCOc1ccc(C(C)(C)c2ccccc2)cc1	-1%	?	?	4%	-23
COc1ccc(-n2nc(C(=O)NCC(=O)N3CCN(c4ccccc4F)CC3)c3ccccc3c2=O)cc1OC	1%	?	13µM*	-5%	?
C=CCn1cc(/C=N/NC(=O)COc2cccc3cccnc23)c2ccccc21	?	15µM*	16µM*	-24%	-14
Nc1ncnc2c1ncn2[C@@H]1O[C@H](C(=O)N2CCC[C@@H]2C(=O)OCc2ccccc2)[C@@H](O)[C@H]1O	14%	?	?	1%	23
Clc1ccc(CN2CCC(c3nc4ccc(Cl)cc4[nH]3)CC2)cc1	-10%	16µM*	12µM*	-26%	-61*
COc1ccc(NC(=S)NNC(=S)Nc2cccc(C(F)(F)F)c2)cc1	-25%	5.8µM*	6.5µM*	?	?
CCOC(=O)c1c(SCCN2CCCC2)n(-c2ccccc2)c(=S)n(-c2ccccc2)c1=O	?	4.6µM*	5.2µM*	7.3µM*	-111*
CC(O)(c1ccccc1)[N+]1(CC(=O)c2ccccc2)C=CC=C1 (centres undefined)	.	-21%	-15%	.	.
COc1ccc(/C(N)=N/OC(=O)c2ccc3c(c2)OCO3)cc1OC	?	21µM*	?	0%	-62*
NC(=S)N/N=C/c1ccc(-c2cc(Cl)c(Cl)cc2Cl)o1	?	3.7µM*	4.6µM*	?	29
CCOc1ccc(-n2c(CC)nc3c(cnn3-c3ccc(Cl)cc3)c2=O)cc1	.	16µM*	15µM*	.	.
COc1ccc(C(=O)Nc2nc3ccccc3[nH]2)cc1OC	3%	-21%	-23%	?	-12
N#C/C(=C\c1cccs1)C(=O)c1ccccc1Cl	?	29µM*	16µM*	?	-98*
SMILES	HT1080-NT tox	DT40 TDP1 CPT	DT40 TDP1 no CPT	HT1080 IDH1KD tx	IL1B secr inh
Cc1cccc(C)c1NC(=O)COC(=O)c1c2c(nc3ccccc13)/C(=C\c1ccc3c(c1)OCO3)CCC2	-12%	?	18µM*	-2%	13
O=C(NCC1CC1)Nc1cccs1	4%	0%	-6%	4%	13
CCOc1ccc(Nc2nc(N)nc(CCl)n2)cc1	0.82µM*	2.1µM*	5.8µM*	?	-96*
N#CCCN1CCN(CCC#N)C1=S	9%	0%	0%	15%	11
CCCCn1nnnc1C1(C)CCC(=O)N1CCOC (centres undefined)	21%	-8%	-12%	15%	52
Clc1ccc(-c2nnc(Sc3nc4ccccc4o3)c3ccccc23)cc1	11µM*	?	16µM*	11µM*	-104*
O=C(COc1ncnc2sccc12)N1CCN(C(=O)c2ccco2)CC1	2%	-3%	-1%	4%	4
c1ccc(OCc2nn3c(Cn4nnc5ccccc54)nnc3s2)cc1	-4%	16µM*	21µM*	-8%	-5
Cc1ccccc1C(=O)Nc1sc2c(c1C(=O)N1CCCCC1)CCC(C)C2 (centres undefined)	.	18µM*	?	.	.
Cc1ccc(S(=O)(=O)N2CCOCC2)cc1NC(=O)CSc1nnc(COc2ccccc2F)n1N	7%	-20%	-22%	18%	-1
NC(=O)N/N=C1\c2ccccc2-c2c(C(N)=O)cccc21	?	-53%	-4%	-15%	-1
O=C(O)Cn1c(=O)c(F)cn(C2CCCO2)c1=O (centres undefined)	10%	-2%	5%	3%	10
Cc1ncc(CN2CCCC(C(=O)Nc3ccc(-c4ccco4)cc3)C2)n1C (centres undefined)	-19%	?	21µM*	-16%	i
CCN1CCc2c(sc(N)c2C#N)C1	7%	?	23µM*	9%	14
Cc1noc(C)c1CSCC(=O)Nc1cc(S(=O)(=O)N2CCOCC2)ccc1OC(C)C	-8%	?	?	-1%	-9
Cc1ccc(CNC(=O)Cn2c(=O)oc3ccccc32)o1	2%	-26%	?	8%	-8
O=C(c1ccco1)N1CCCC(c2nc3c(nnn3Cc3ccc(Cl)cc3Cl)c(=O)[nH]2)C1 (centres undefined)	-16%	-15%	-7%	-11%	-17

Bioassay records deposited in PubChem BioAssay by National Center for Advancing Translational Sciences (NCATS).
